High-throughput results: PubChem, several laboratories
Rows were chosen to be rich in hits. Some 4.6% of all compounds tested hit in one or more screens of this group.
KLK7 zymogen act: proKLK7 zymogen activators, primary screen, biochemical, fluorescence intensity | Kallikrein-7 (Homo sapiens), P49862 | purified proKLK7, EDANS-DABCYL substrate fluorescence; 100% is mature enzyme control, 0% vehicle | activation, % at 7 µM | 0.9% of 370,000 active | AID 652039, 2013;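 active means activation above the mean of all tested compounds plus 3 SD, computed per campaign excluding outliers beyond control limits, cut at about 13% in these data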
NR3A LBD binder: binders of NR3A ligand-binding domain, primary screen, biophysical, differential scanning fluorimetry, uHTS; Glutamate receptor ionotropic, NMDA 3A (GRIN3A) ligand-binding domain; 2.5% of 340,000 active; Tm shift relative to glycine control, % at 25 µM; NR3A LBD differential scanning fluorimetry, Tm shift; 0% = protein alone, 100% = glycine-bound protein;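 active means melting temperature shift of at least 10% of the positive control shift, at one fixed dose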
ADAM17 inh: ADAM17 inhibitors, primary screen, biochemical, QFRET; recombinant ADAM17, EDANS/DABCYL FRET peptide cleavage; 0.83% of 370,000 active; Disintegrin and metalloproteinase domain-containing protein 17 (Homo sapiens), P78536; AID 720648, 2013; inhibition, % at 6.95 µM;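 active means inhibition above the mean of compounds lying between control limits plus 3 SD, set per campaign, cut at about 8.5% in these data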
Target sequence (P78536 215-824 limits assumed): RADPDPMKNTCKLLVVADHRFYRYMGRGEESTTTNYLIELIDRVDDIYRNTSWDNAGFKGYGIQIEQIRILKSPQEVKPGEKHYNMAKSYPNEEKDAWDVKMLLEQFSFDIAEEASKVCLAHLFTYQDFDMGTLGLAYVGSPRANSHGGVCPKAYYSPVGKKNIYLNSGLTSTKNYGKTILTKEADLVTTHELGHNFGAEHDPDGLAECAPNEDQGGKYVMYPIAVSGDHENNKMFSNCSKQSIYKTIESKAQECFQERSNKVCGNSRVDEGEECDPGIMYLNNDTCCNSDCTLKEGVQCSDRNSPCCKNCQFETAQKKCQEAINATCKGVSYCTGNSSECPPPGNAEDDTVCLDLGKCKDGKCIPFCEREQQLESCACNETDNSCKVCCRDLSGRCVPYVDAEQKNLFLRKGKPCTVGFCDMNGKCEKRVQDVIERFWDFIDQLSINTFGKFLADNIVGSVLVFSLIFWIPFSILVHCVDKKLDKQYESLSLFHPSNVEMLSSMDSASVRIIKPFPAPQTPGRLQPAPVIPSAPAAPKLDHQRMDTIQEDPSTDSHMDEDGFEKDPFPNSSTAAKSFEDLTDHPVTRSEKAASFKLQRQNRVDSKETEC
FAS TE block: FAS thioesterase domain inhibitors, primary screen, biochemical, fluorescence intensity, uHTS. Fatty acid synthase (Homo sapiens), P49327. recombinant FAS-TE, OMFH fluorogenic substrate, fluorescence endpoint. inhibition, % at 15 µM. 0.67% of 360,000 active. AID 602261, 2012;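 active means compounds whose normalised, plate-corrected inhibition of enzyme fluorescence in the single-dose primary screen is 50% or more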
ADAM10 inh: human ADAM10 inhibitors, primary screen, biochemical, QFRET, HTS | Disintegrin and metalloproteinase domain-containing protein 10 (Homo sapiens), O14672 | recombinant ADAM10, EDANS/DABCYL FRET peptide cleavage, 3 h | inhibition, % at 7 µM | 0.62% of 370,000 active;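 active means inhibition above a per-campaign cutoff equal to the mean of compounds falling between control-based bounds plus 3 SD, cut at about 20% in these data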
Of the large screens only hits and unclear results are named; the others gave an inactive call.

COc1ccc(OC)c(NC(=O)C(=O)N/N=C/c2ccccc2[N+](=O)[O-])c1	none
O=C(NCc1ccccc1)[C@@H]1CCCN1C(=O)[C@H]1CCCN1C(=O)c1cccs1	none (no result: NR3A LBD binder, FAS TE block)
COc1ccc(C)c(NC(=O)[C@@H]2CCCN2S(=O)(=O)c2cccc3cccnc23)c1	none (no result: KLK7 zymogen act, NR3A LBD binder, FAS TE block)
O=C(Cc1ccccc1Cl)N1CCN(c2ncccn2)CC1	NR3A LBD binder 12
COc1ccc(NC2CCCN(C(=O)CCc3scnc3C)C2)cc1 (stereo unspecified)	NR3A LBD binder 14
CCOc1cc(-c2sc(Nc3cc(C)ccc3OC)n[n+]2-c2ccccc2)ccc1OC	NR3A LBD binder 12.9
O=C(Nc1ccc(F)cc1)OCc1cn(Cc2cccc(C(F)(F)F)c2)nn1	none (no result: NR3A LBD binder, FAS TE block)
CC(C)CC(=O)NC(NC(=S)Nc1ccccc1)C(Cl)(Cl)Cl (stereo unspecified)	none
CCOC(=O)[C@@]12CN(C(=O)OC(C)(C)C)CC=C1N(Cc1ccc(OC)cc1)C(=O)[C@H]2CC(=O)N1CCCCC1	none (no result: NR3A LBD binder, FAS TE block)
CCN1C(=O)[C@H]2[C@@H](c3ccc(C)cc3)N3C(=O)N(c4cccc(Cl)c4)C(=O)[C@@]3(Cc3ccccc3)[C@H]2C1=O	none
O=C(NC(Cc1c[nH]c2ccccc12)c1nnc2n1CCCCC2)c1ccccc1Cl (stereo unspecified)	NR3A LBD binder 11
O=C(CN1CCCc2ccccc21)NCc1ccccc1F	none (no result: NR3A LBD binder, FAS TE block)
Cc1c(C(=O)OCC2CCCO2)[nH]c2c1C(=O)CC(c1ccc(N(C)C)cc1)C2 (stereo unspecified)	ADAM10 inh 21
COc1ccc(-c2cc(C(=O)N3CCN(S(=O)(=O)c4ccccc4)CC3)[nH]n2)cc1	NR3A LBD binder 15
Cc1ccc(NC(=S)c2nc3ccccc3[nH]2)c(C)c1	ADAM17 inh 8.9
COc1cc(NC(=O)c2cc(-c3cccs3)on2)cc(OC)c1OC	none
CC(C)C[C@@]12C(=O)N(c3cccc(F)c3)C(=O)N1[C@H](c1ccc(Br)cc1)[C@@H]1C(=O)N(C(C)(C)C)C(=O)[C@@H]12	none
C=CCCC(=O)N[C@H]1CC[C@@]23CCCN2C(=O)CCC[C@H]3[C@H]1CCC	none (no result: KLK7 zymogen act, NR3A LBD binder, FAS TE block)
CCOC(=O)[C@]12CCCCC/C=C\1N(Cc1ccc(OC)cc1)C(=O)[C@H]2CC(=O)N1CCSCC1	none (no result: NR3A LBD binder, FAS TE block)
COc1ccc(NC(=O)c2ccc3[nH]c(C)c(C)c3c2)c(OC)c1	NR3A LBD binder 15
CSc1ccccc1OCc1cc(C(=O)NCCN2CCCc3ccccc32)no1	NR3A LBD binder 11.9
Cc1[nH]c2ccccc2c1/C=N/NC(=O)c1cccc(S(=O)(=O)Nc2ccccc2Cl)c1	NR3A LBD binder 24
CN(Cc1ccccc1)S(=O)(=O)c1cccc(C(=O)OCc2ccc(C(F)(F)F)cc2)c1	none (no result: NR3A LBD binder, FAS TE block)
O=C(COC(=O)C1(c2ccc(F)cc2)CCCC1)NCc1ccc2c(c1)OCO2	NR3A LBD binder 16
O=C(Nc1ccc(S(=O)(=O)N2CCOCC2)cc1)c1ccc(Cl)c([N+](=O)[O-])c1	NR3A LBD binder 35
COc1cccc2sc(NC(=O)c3ccc(Br)s3)nc12	NR3A LBD binder 11
Oc1cccc2c(NC(=S)Nc3ccc(SC(F)F)cc3)cccc12	NR3A LBD binder 25
CSc1nsc(SCC(=O)N2CCN(c3ccccc3)CC2)n1	NR3A LBD binder 11.0
CC1CCCCN1C(=O)c1ccc(CNC(=O)c2cccc(Br)c2)cc1 (stereo unspecified)	none (no result: NR3A LBD binder, FAS TE block)
COc1ccc(Cn2cc(COC(=O)NCC(C)C)nn2)cc1	none (no result: NR3A LBD binder, FAS TE block)
COc1ccc(/C=C2\SC(N3CCc4ccccc4C3)=NC2=O)cc1	NR3A LBD binder 12
COC(=O)C1=C(C(=O)OC)[C@@H]2N(C)c3ccccc3[C@@]23C[C@@H](CO)N(C(=O)NCCBr)C3=N1	FAS TE block 52
Cc1cc(Nc2ccccc2)nn1C(=O)c1ccc(Cl)cc1	none
NS(=O)(=O)c1ccc(CCNc2ncnc3sccc23)cc1	NR3A LBD binder 19
CCOC(=O)CC(N)c1cccc([N+](=O)[O-])c1 (stereo unspecified)	none
CCc1cccc(CC)c1NC(=O)NC1CCCCC1	NR3A LBD binder 13
CN(C)CCNc1nc(-c2ccccc2CO)c2sccc2n1	none (no result: NR3A LBD binder)
O=[N+]([O-])c1ccc(Nc2ccc3ccccc3c2)nc1	NR3A LBD binder 38
CSCCCNC(=O)C1CCN(S(=O)(=O)c2ccc3[nH]c(=O)oc3c2)CC1	none (no result: NR3A LBD binder, FAS TE block)
O=C(NCc1cccnc1)O[C@H]1CC[C@@]23CCCN2C(=O)CCC[C@H]3C1	none (no result: KLK7 zymogen act, NR3A LBD binder, FAS TE block)
CCNC(=S)NNC(=O)CSc1nc2ccccc2c(=O)n1-c1ccc(Cl)cc1	none (no result: NR3A LBD binder, FAS TE block)
CC(C)C(=O)Nc1ccc(-c2nnc(-c3ccccc3)o2)cc1	none
CCn1c2ccccc2c2cc(NC(=O)c3cccc([N+](=O)[O-])c3C)ccc21	none
NNC(=O)c1cc2c(s1)-c1cc(Cl)ccc1SC2	none
CCCCNC(=O)O[C@H]1CC[C@@]23CCCN2C(=O)CCC[C@H]3[C@H]1C	none (no result: KLK7 zymogen act, NR3A LBD binder, FAS TE block)
CCCCCCCCN1C(=O)[C@@H](CC(=O)NCC23CC4CC(CC(C4)C2)C3)C[C@@]2(C(=O)OC)C1=C[C@H](C1CCCC1)O[C@@H]2C	none (no result: NR3A LBD binder, FAS TE block)
CCC(Sc1ccccn1)C(=O)Nc1cccc([N+](=O)[O-])c1 (stereo unspecified)	NR3A LBD binder 17
CCOC(=O)c1[nH]c2ccc(F)cc2c1NC(=O)c1cc(OC)c(OC)c(OC)c1	none
COc1ccc(NC(=O)c2cc(-c3ccc(C)cc3O)n[nH]2)c(OC)c1	NR3A LBD binder 38
CSc1ccc(CN(C)C(=O)C(Cc2ccccc2)NC(=O)c2ccccc2)cc1 (stereo unspecified)	NR3A LBD binder 14.1
Cc1ccc(C(=O)NCCN2C(=O)C3C4C=CC(C4)C3C2=O)cc1 (stereo unspecified)	none (no result: NR3A LBD binder, FAS TE block)
CCCCNC(=O)c1cc2n(n1)C(C(F)(F)F)CC(c1ccccc1)N2 (stereo unspecified)	none
Cc1cccc(OCC(=O)Nc2nc3ccc([N+](=O)[O-])cc3s2)c1C	none
CC(=O)NC1CCCCN(Cc2ccc(Cl)cc2)C1=O (stereo unspecified)	none (no result: NR3A LBD binder, FAS TE block)
COc1ccc2c(c1)c(CC(=O)Nc1cccc(S(N)(=O)=O)c1)c(C)n2C(=O)c1ccc(Cl)cc1	NR3A LBD binder 23
Cc1cc(Nc2ccccc2)n(C(=O)c2ccccc2)n1	NR3A LBD binder 18
N=C1/C(=C/c2ccc(-c3cccc(C(=O)O)c3)o2)C(=O)N=C2SC=C(c3ccccc3)N12	none
CCCCNC(=O)N1CCCC1C(=O)Nc1cccc(OC)c1 (stereo unspecified)	none (no result: NR3A LBD binder, FAS TE block)
CCOC(=O)c1c(-c2ccccc2)csc1NC(=O)CSc1nnnn1C	none
COc1ccc(/C=C2/SC(=S)N(Cc3ccccc3)C2=O)cc1O	NR3A LBD binder 19.5
O=C(O)c1cc(S(=O)(=O)N(Cc2ccccc2)c2ccc(Cl)cc2)ccc1Cl	NR3A LBD binder 39
CC(C)(C)c1ccc(S(=O)(=O)N2CCCC(C(=O)NCc3ccco3)C2)cc1 (stereo unspecified)	none (no result: NR3A LBD binder, FAS TE block)
Cc1ccc(C)c(-n2c(SCC(=O)Nc3nonc3C)nnc2-c2ccoc2C)c1	none
Cc1ccc(-c2csc(NC(=O)/C=C/c3cccs3)n2)cc1C	NR3A LBD binder 19
